Screens: PubChem BioAssay, several laboratories
HIF activator = HIF pathway transcriptional activators, primary screen, cell-based, U2OS HRE-luciferase, luminescence; activation, % at 7.5 µM (by protocol); actives 0.32% (n = 300,000); AID 1910, 2009; U2OS HRE-luciferase reporter; normalized: DMSO 0%, desferrioxamine 100%;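 active = mean activation of at least 10% of the iron chelator positive control signal, with at least half of replicates also reaching 10%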
PP5 inh = PP5 phosphatase inhibitors, primary screen, biochemical, fluorescence | inhibition, % at 6.7 µM | actives 0.18% (n = 320,000) | purified PP5c, OMFP substrate fluorescence | Serine/threonine-protein phosphatase 5 (Homo sapiens), P53041;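 active = inhibition above the campaign's mean inhibition across all tested compounds plus 3 SD, cut at about 9.5% in these data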;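 also: 0% = DMSO only and 100% = 100 µM cantharidin control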
Target sequence (P53041 whole entry, looked up): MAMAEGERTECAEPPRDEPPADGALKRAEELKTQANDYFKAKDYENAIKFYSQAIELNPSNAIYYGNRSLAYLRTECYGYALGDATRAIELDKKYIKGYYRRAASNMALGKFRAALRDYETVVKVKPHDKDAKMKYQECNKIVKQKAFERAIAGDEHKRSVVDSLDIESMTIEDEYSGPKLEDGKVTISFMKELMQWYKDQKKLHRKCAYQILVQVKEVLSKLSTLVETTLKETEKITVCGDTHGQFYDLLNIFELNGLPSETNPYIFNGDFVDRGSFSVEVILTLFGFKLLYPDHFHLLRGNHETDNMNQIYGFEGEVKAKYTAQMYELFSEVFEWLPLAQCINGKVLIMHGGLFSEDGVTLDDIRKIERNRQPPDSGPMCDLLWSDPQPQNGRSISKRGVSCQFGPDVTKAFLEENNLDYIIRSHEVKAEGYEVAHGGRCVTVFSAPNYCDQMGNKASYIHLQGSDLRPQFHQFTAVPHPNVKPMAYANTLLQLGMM
Dyrk1A ADPGlo = rat Dyrk1A kinase inhibitors, primary screen, biochemical, single point, plate reader; Dual specificity tyrosine-phosphorylation-regulated kinase 1A (Rattus norvegicus), Q63470; ADP-Glo luminescence, NFATc1 peptide; inhibition, % at 12.5 µM; actives 0.43% (n = 310,000); in the data active = inhibition above about 50%;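 also: plate controls were vehicle with enzyme for no effect and no enzyme for full effect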
PP1 inh = PP1-alpha phosphatase inhibitors, primary screen, counter-screen for PP5 inhibitor project, biochemical, fluorescence, OMFP substrate, single point | inhibition, % at 6.7 µM | actives 0.9% (n = 320,000) | purified PP1alpha;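 active = inhibition above the mean inhibition of all tested compounds plus 3 SD, computed separately for each screening campaign, cut at about 15% in these data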
STK33 inh = inhibitors of purified STK33 kinase, primary screen, biochemical, ADP-Glo luminescence, homogeneous, cell-free; Serine/threonine-protein kinase 33 (Homo sapiens), Q9BYT3; actives 0.073% (n = 320,000); inhibition, % at 10 µM; AID 2661, 2010; MBP phosphorylation;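 active = inhibition at or above 25%, using the most active replicate where run in duplicate; inactive = inhibition below 25%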
Dyrk1A artifact = ADP-Glo luciferase interference without Dyrk1A, dose response, artefact control for Dyrk1A inhibitor project, biochemical, luminescence, cherry-pick, set 02; shares compounds with Dyrk1A ADPGlo; ADP-Glo luciferase artifact assay, no Dyrk1A; AC50, µM (highest dose often 12 µM), for inactives: at the top dose activity change, negative = inhibition; 1,300 tested, under 10 active; AID 588348, 2011;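 active = fitted half-maximal dose AC50 no more than ten times the top valid tested dose, with luminescence dropping as dose rises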
* hit, by the source's call; ? = inconclusive; . = no result shown. Most compounds without a hit are left out; they make up all but 1.5% or so of the library.

SMILES	HIF activator	PP5 inh	Dyrk1A ADPGlo	PP1 inh	STK33 inh	Dyrk1A artifact
O=C1c2ccccc2C(=O)c2c1ccc(O)c2O	.	.	59.7*	.	.	7.0%
O=C(O)c1cc(N=Cc2c(O)c3ccccc3oc2=O)ccc1O	0.5	.	82.5*	.	15.0	9.4%
CC(C)Oc1ccc(C2CNC(=O)C2)cc1 (stereo not drawn)	0.1	0.7	53.6*	-0.8	-0.3	8.0%
O=S(=O)(Nc1cccc(-c2ccc(N3CCCCCC3)nn2)c1)c1ccc(F)cc1	1.7	3.3	0.6	5.2	-0.5	.
O=C(Nc1ccccc1)c1cccc(C(=O)Nc2ccccc2)n1	-0.5	0.8	-3.4	-1.9	0.5	.
Cc1ccc2oc(=O)c3cnn(CC(=O)NC4CCCCC4C)c3c2c1 (stereo not drawn)	0.0	-0.2	61.3*	-1.6	-0.1	7.9%
O=C(O)Cc1ccc(-n2cccc2)cc1	-0.3	-0.2	-0.9	-1.6	1.1	.
O=C(NN1C(=O)/C(=C/c2ccc(O)c([N+](=O)[O-])c2)SC1=S)c1ccccc1Cl	-0.4	5.8	74.0*	10.1	0.2	9.8%
CCOC(=O)CN(C(=O)COc1nc(-c2ccccc2)cc(C)c1C#N)c1ccccc1	0.3	-0.6	0.0	-1.3	-21.3	.
Nc1ccc(-c2ccc(C(=O)O)s2)cn1	-0.2	4.5	71.0*	-5.4	16.6	6.8%
COc1ccc2c(Cl)c(C(=O)N/N=C/c3cccnc3)sc2c1	-0.1	1.2	63.7*	5.2	-0.4	10.0%
CCOc1ccc(N=Nc2c(=O)[nH]n3c(=O)c4c([nH]c23)CCCC4)cc1	-0.8	4.3	4.9	12.3	-0.6	.
COc1cc(/C=C2\N=C(c3ccccc3)OC2=O)ccc1OCc1c(C)no[n+]1[O-]	-0.1	0.1	-81.5	1.6	-0.5	.
O=C(Nc1ccc(S(=O)(=O)Nc2nccs2)cc1)c1ccc(S(=O)(=O)N2CCOCC2)cc1	-0.5	2.4	2.7	-2.0	0.1	.
COc1ccc(S(=O)(=O)N2CCC(C(=O)NCc3cccs3)CC2)cc1	0.3	-2.3	-6.9	1.0	-2.5	.
COC(=O)c1cccc2c1-c1ccccc1/C2=N/O	1.1	1.7	57.5*	-0.4	29.6*	8.6%
CC(C)CC(=O)Nc1ccc(C(=O)CN2C(=O)NC3(CCOc4ccccc43)C2=O)cc1 (stereo not drawn)	-2.5	3.9	12.3	-2.2	0.9	.
CSc1cccc(NC(=O)c2c(Cl)cnn2C)c1	0.7	-0.5	52.8*	-3.3	0.6	8.9%
COc1ccc(-c2ccc(=O)n(Cc3cccc([N+](=O)[O-])c3)n2)cc1	-0.2	1.4	64.0*	-5.6	-1.8	7.5%
COc1cc(OC)c(OC)cc1CN1CCN(c2ccccc2OC)CC1	-0.1	0.0	9.2	0.3	1.0	.
N#Cc1c(C(F)(F)F)cc(-c2cccc(Cl)c2)[nH]c1=O	-0.3	0.4	54.2*	4.1	1.9	8.0%
Cc1cccc(N2CCN(S(=O)(=O)c3ccc(S(=O)(=O)N4CCCC4)cc3)CC2)c1C	-0.2	-0.1	-0.2	-2.1	-1.1	.
CCOc1ccc(C(=O)N/N=C/c2ccc(-c3ccc(S(=O)(=O)Nc4ncccn4)cc3)o2)cc1	0.1	-0.3	9.0	-0.6	-2.8	.
CCOc1ccccc1C(=O)Nc1ccccc1C(N)=O	-0.2	1.2	55.8*	-1.4	-1.7	8.8%
C=CCN1C(=O)C(C)NC1=S (stereo not drawn)	-0.4	.	.	.	.	.
SMILES	HIF activator	PP5 inh	Dyrk1A ADPGlo	PP1 inh	STK33 inh	Dyrk1A artifact
O=C(Nc1cccc(-c2nc3cccnc3s2)c1)c1cccnc1Cl	1.1	-0.6	61.8*	3.4	4.0	7.8%
CC[n+]1c(/C=C/N(C)c2ccccc2)oc2ccc(Cl)cc21	4.6	2.1	.	-1.5	-1.2	.
O=C(CSc1ccc(-c2nc3ccccc3[nH]2)cn1)Nc1ccc(S(=O)(=O)N2CCCC2)cc1	0.0	-3.7	-4.4	9.3	-1.6	.
CCCCNC(=S)Nc1ccc2cn[nH]c2c1	?	-0.6	80.7*	-3.4	.	-2.0%
Cn1c(=O)[nH]c2cc3ccccc3cc21	-0.1	-3.1	51.9*	3.0	1.0	10.1%
C=CC(C)(C)c1c(O)c(CC=C(C)C)c(O)c2c(=O)c3ccc(O)c(O)c3oc12	0.3	3.9	98.6*	1.1	1.0	8.1%
CCn1ncc(Br)c1C(=O)NC1CCCCCCC1	-0.3	.	13.8	.	-1.4	.
